Measurements as given in ChEMBL document CHEMBL4513216, “Probing the Open Global Health Chemical Diversity Library for Multistage-Active Starting Points for Next-Generation Antimalarials” (ACS Infect Dis, 2020).
Hit rate of the full screen: of about 68,000 compounds, about 2,700 (4%) showed an effect of 50% or more. What follows is part of a selection rich in strong results, with near analogues and random picks from the rest.

Test system: Plasmodium berghei
Assay: Screen against P. berghei liver stage (PbLuc), transformed with Luciferase, at 2uM
Type: functional, HepG2
Conditions: tested at 2 uM

| SMILES | INHIBITION [%] |
| --- | --- |
| CN(C)C(=O)N1CC[C@@H](O)[C@@H]1Cc1ccccc1 | 48.52 |
| Cn1nnnc1SC1CCN(c2ccccc2Cl)C1=O (centres undefined) | 4.99 |
| CN(Cc1ccco1)[C@@H]1CN(Cc2ccc(F)cc2)C[C@@H]2CCCO[C@@H]21 | 29.73 |
| CCOCC(=O)NCc1cc(C2CC2)n(C2CCCC2)n1 | 6.9 |
| O=C(c1cscn1)N1C[C@@H]2C[C@@H](c3nnc(C4CC4)o3)O[C@@H]2C1 | -4.1 |
| O=C1N(Cc2ccccn2)C[C@H]2CN(S(=O)(=O)c3ccccc3)CCN12 | 50.72 |
| Cc1ccc(NC2CCN(C(=O)Cc3c(C)noc3C)CC2)nn1 | -25.13 |
| CC(NC(=O)c1sccc1C1CC1)c1ccc2c(c1)CC(=O)N2 (centres undefined) | 51.14 |
| COc1ccc(C(=O)N2CCC(Nc3cccnn3)CC2)c(OC)c1 | -51.92 |
| CCOC(=O)CSc1ccc(-c2nc(CC)no2)cn1 | 46.51 |
| O=C(NCCNc1cnccn1)N1CCCC1 | -12.31 |
| CSCC(=O)N1CCc2c(cnc(C)c2-c2noc(-c3cc[nH]n3)n2)C1 | 18.84 |
| CCN1CCN(Cc2coc(-c3cccc(F)c3)n2)CC1 | 23.92 |
| c1cnnc(N2CCCC2CNCc2nc(-c3cccs3)no2)c1 (centres undefined) | -8.75 |
| c1cnn(-c2ccc(CCNC3CCN(C4CC4)C3)cc2)c1 (centres undefined) | 27.73 |
| CO[C@H]1CCN(Cc2cnn(C)c2)[C@@H]2CN(Cc3ccncc3)C[C@H]12 | -22.28 |
| Cc1nc(C)c(C(C)NCc2c(C)nn(C)c2N(C)C)s1 (centres undefined) | -30.49 |
| CCN(CCCN1CCOCC1)C(=O)c1cnn(CC)c1 | 35.54 |
| CC(NC(=O)Nc1cccnc1N1CCOCC1)c1ccncc1 (centres undefined) | 0.45 |
| CCCS(=O)(=O)N1Cc2c(ncn2Cc2ccccc2)C[C@H]1C(=O)OC | 39.73 |
| CCOCc1nnc(NCc2cccc(C)c2)o1 | 55.39 |
| Cc1cc2c(cc1Cl)C=CC1(CCN(CC(=O)NC3CCCC3)CC1)O2 | 3.58 |
| O=C(Cc1cccs1)N1CC(c2nc(-c3cnccn3)no2)C1 | 50.2 |
| CC(CCc1ccco1)NC(=O)Nc1cc(C(F)(F)F)c[nH]c1=O (centres undefined) | 57.95 |
| CCc1cc(NCCNc2ccncc2C)n2nc(C)c(C)c2n1 | -7.77 |
| CC(=O)N1CCC(c2nccnc2-c2ccc(F)cc2)CC1 | 33.77 |

| SMILES | INHIBITION [%] |
| --- | --- |
| Cc1noc(C)c1CNS(=O)(=O)N(C)Cc1ccccc1Br | -45.67 |
| CC(=O)N1CC2(CCN(C(=O)c3cccc4[nH]ccc34)CC2)C1 | 3 |
| Cc1noc(C)c1-c1cncc(CC2CCN(C(=O)c3cc[nH]n3)C2)n1 (centres undefined) | 61.16 |
| CC(C)(C)C(=O)N1CCCC1c1nc(O)cc(-c2ccccn2)n1 (centres undefined) | -10.16 |
| COc1cc(N2CCC(c3nccn3Cc3cccnc3)CC2)ncn1 | 5.82 |
| CCc1nnc2n1CCN(Cc1cc(Cl)c3c(c1)OCCCO3)C2 | -3.57 |
| CC(=O)c1c(F)cccc1NCC(O)C1CC1 (centres undefined) | 31.96 |
| Cc1cc(N(C)C)nc(N2CCN(Cc3nccn3C)CC2)n1 | 50.61 |
| Cc1ccc(N(CC(=O)c2ccc(Br)cc2)C2=NCCCCC2)cc1 | -13.56 |
| NC(=O)c1cc(C2CCCN(Cc3ccc4c(c3)OCCO4)C2)n[nH]1 (centres undefined) | -16.03 |
| CN(CCc1ccccn1)CCc1nccs1 | 15.84 |
| Cc1cc(-c2nccn2CCN2CCCCC2CO)oc1C (centres undefined) | 47.04 |
| O=C(COc1coc(CN2CCOCC2)cc1=O)Nc1ccccc1F | 64.35 |
| Cc1noc([C@H]2CC[C@@H]3[C@@H](CCN3S(=O)(=O)C3CC3)O2)n1 | 1.83 |
| CC(C)CCN1CCCC12Cc1ccccc1CNC2=O (centres undefined) | -6.64 |
| Cc1cccc(CN2CCCC23CCNC3)n1 (centres undefined) | 63.89 |
| O=C(Nc1ccccc1)NC1CCN(C2CCOC2)CC1 (centres undefined) | -22.24 |
| Cc1cccc(S(=O)(=O)N2CSCC2C(=O)NCC2CC2)c1 (centres undefined) | 3.89 |
| CCN1CCN(c2ccc(CNC(=O)c3ccccc3F)cn2)CC1 | 20.41 |
| COCCN1C[C@H]2CN(C(=O)c3ccc4c(c3)OCO4)CCN2C1=O | -2.66 |
| COC[C@@H]1CC[C@H]2[C@H](CCN2S(=O)(=O)c2cccc(F)c2)O1 | 9.46 |
| CC(NC(=O)NCCN1CCCC1)c1nncn1C (centres undefined) | 21.83 |
| COc1cc(N2CC[C@@H](O)[C@@H]2Cc2cccnc2)ncn1 | 32.21 |
| O=C1[C@@H]2CC[C@@H](CN(c3ncnc4ccsc34)C2)N1CC1CC1 | 62.51 |
| COc1ccccc1CN1C[C@@H](F)[C@@H](OCc2nc3cnccc3[nH]2)C1 | 14.89 |
| O=c1[nH]c2nc(NCC3CCCO3)ncc2c(=O)n1-c1cccc(F)c1 (centres undefined) | 61.06 |

| SMILES | INHIBITION [%] |
| --- | --- |
| COc1cccc2c1CCC2NC(=O)NCc1csc(N(C)C)n1 (centres undefined) | -57.02 |
| COCCN(C)C(C(=O)O)c1ccc2ccccc2c1 (centres undefined) | 10.75 |
| Cc1nc(CCN)cc(N(C)Cc2nc3ccc(F)cc3[nH]2)n1 | -3.87 |
| COCCN1CCC2(CC1)CC(N1CCOCC1)c1cc(C)ccc12 (centres undefined) | -6.8 |
| COc1ccccc1CN(C)C(=O)CN1CC(n2nc(C)cc2C)C1 | 18.15 |
| COc1ccc(-c2cnc(CN3CCCC3Cn3cccn3)o2)cc1 (centres undefined) | -36.73 |
| CCN(C(=O)Nc1nccs1)C(C)c1cccc(O)c1 (centres undefined) | -81.27 |
| CC(N)C(=O)N1CCC(Oc2cccc(C(F)(F)F)c2)CC1 (centres undefined) | 48.21 |
| Cc1cncc(C2CCCN(C(=O)c3ccc(C)[nH]c3=O)C2)n1 (centres undefined) | 17.71 |
| O=C(NCC1CC1)C1CN(c2ncccn2)Cc2ccnn2C1 (centres undefined) | 64.37 |
| COCCN1CCCC2(CCN(c3nccnc3N(C)C)C2)C1=O (centres undefined) | -38.59 |
| COc1cc(C2(C(=O)N3CCN(CC(C)(C)O)CC3)CC2)ccc1C | 17.48 |
| COC(=O)c1ccc(C2CC(=O)Nc3c2cnn3C)cc1 (centres undefined) | 13.95 |
| CN(Cc1ccco1)C[C@H]1OC[C@@H]2CCN(Cc3ccccn3)C[C@@H]21 | -1.63 |
| O=C1NCCCCC1NS(=O)(=O)N1CCCCCC1 (centres undefined) | -4.89 |
| CCOCC1CN(C(=O)c2ccncn2)Cc2cnn(CC)c21 (centres undefined) | 4.99 |
| Cc1ccc(C)c(CC(=O)NC2CCCS(=O)(=O)C2)c1 (centres undefined) | 57.75 |
| CN(C)C(=O)CO[C@H]1CO[C@@]2(CCN(Cc3ccsc3)C2)C1 | -9.99 |
| COCC(=O)N1CCCC(C(=O)N(C)CCn2ccnc2C)C1 (centres undefined) | 46.04 |
| O=C(NCCS(=O)(=O)N1CCN(c2ncccn2)CC1)c1ccccc1 | 30.62 |
| O=S1(=O)c2cccnc2OC(COc2ccccc2)CN1CC1CC1 (centres undefined) | 22.01 |
| Nc1nc(CCNc2ncnc3c2CCN(C(=O)C2CC2)C3)cs1 | -26.81 |
| O=C1CC(c2ccccc2)C2(CCN(C(=O)c3cnccn3)CC2)N1 (centres undefined) | 20.87 |
| COc1cccc(C(=O)C2CCCN(c3cc(C#N)ccn3)C2)c1 (centres undefined) | -45.86 |
| Cc1ccccc1CCCN1CCS(=O)(=O)CC1C (centres undefined) | -31.95 |
| Cc1cnc(CN2C[C@H]3CC(Oc4ccccc4)C[C@H]3C2)cn1 (some centres undefined) | 25.06 |

| SMILES | INHIBITION [%] |
| --- | --- |
| COC1CCN(S(=O)(=O)N2CCCC(c3cccc(C(=O)O)c3)C2)CC1 (centres undefined) | 57.59 |
| CC(=O)NCCN1CCC(c2cccs2)CC1 | 26.64 |
| O=C(Nc1ccc2c(c1)OCO2)Nc1cnn(C2CCOCC2)c1 | -59 |
| CC(C)c1csc(NC(=O)NC2CCCN(c3cnn(C)c3)C2)n1 (centres undefined) | -20.08 |
| CC(C)NC(=O)N1CCC[C@H]1C(=O)NCCCc1cccc(F)c1 | -22.24 |
| CCn1nc(C)c(NC(=O)C(C)C)c1C | 12.62 |
| COCCNC(=O)C(C)n1nc(-c2ccc(C)o2)cc(N)c1=O (centres undefined) | -21.09 |
| Cc1cc(C)n(C2CCCN(C(=O)CCNc3ncccn3)C2)n1 (centres undefined) | 70.27 |
| CCn1cnc(NC(=O)NCC2CCS(=O)(=O)CC2)n1 | 28.85 |
| O=C1[C@H]2CN(CC3CCOCC3)C[C@H]2CN1Cc1cccc(F)c1 | 14.13 |
| COc1cc(C(=O)N2CCCC2CC(=O)c2cnn(C)c2)ccc1F (centres undefined) | 64.2 |
| COc1c(C2CCCN2C(=O)CCNc2ncccn2)c(C)nn1C (centres undefined) | 6.89 |
| Cc1ccc(NC(=O)c2ccc(=O)n(CC(=O)Nc3nccs3)n2)cc1 | -20.78 |
| CN1CCN(C(=O)c2cnsn2)c2ccc(F)cc21 | 36.24 |
| CC(C)CN1C(=O)CO[C@@H]2CNC[C@H]21 | 70.31 |
| CC(C)CC(C#N)NC(=O)COC1CCCCC1 (centres undefined) | 30.23 |
| Cc1noc(C)c1CN1CCN(C(C)c2nc(C3CC3)no2)CC1 (centres undefined) | 33.22 |
| CCCSCC(=O)N1C[C@H]2CC[C@@H](C1)N(Cc1ccccn1)C2=O | 60.9 |
| Cc1nc(C2CCCN2C(=O)Cc2cccc(F)c2)nc(O)c1C (centres undefined) | 27.81 |
| COCCN1CCC2(COCc3c(C)nc(N(C)C)nc32)C1 (centres undefined) | 54.62 |
| CN(CCO)C1CCN(c2ncc3c(n2)CCN3c2ccccc2)CC1 | 15.84 |
| O=C(NCCOCCO)c1cccnc1Oc1ccc(Cl)cc1 | 21.75 |
| O=S(=O)(NC1CCCN(c2ncccn2)C1)N1CCCCCC1 (centres undefined) | -56.93 |
| O=S(=O)(NCCCn1cccn1)c1ccc2c(c1)CCC2 | 42.26 |
| CC(C)c1nc(C2CCCN2Cc2nccn2CC(F)(F)F)no1 (centres undefined) | -20.05 |
| Cc1cccc(CN2CC3(CCN(Cc4ccoc4)CC3)OCC2=O)n1 | 11.99 |
